Test results: PubChem BioAssay (NCI)
The panel holds about 79,000 compounds, 15% with a hit somewhere; the sample as a whole holds those more often. Unmarked numbers belong to inactive results. Calls of active or inactive are those of the source. No stated cut-off is given here; in the data, active means growth inhibition above about 70%; inactive means the rest.

Experiments:
[1] = NCI Yeast Anticancer Drug Screen. Data for the rad50 strain (AID 155);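 further: 0% = growth of vehicle-only cultures of the same strain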; details: S. cerevisiae rad50 strain growth inhibition, hits give high values
Method in brief: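 Inhibition values express reduced yeast growth in compound-treated cultures relative to vehicle-treated controls.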

[2] = NCI Yeast Anticancer Drug Screen. Data for the mec2-1 strain (AID 157); details: S. cerevisiae mec2-1 strain, hits give high values
Method in brief: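 Cells of the genetically defined mec2-1 yeast strain are incubated with test compound. Inhibition of growth is calculated against vehicle-treated controls.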

[3] = NCI Yeast Anticancer Drug Screen. Data for the sgs1 mgt1 strain (AID 161);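 further: 0% = growth of cultures given vehicle only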; details: S. cerevisiae sgs1 mgt1 strain, hits give high values
Method in brief: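 Read-out: growth inhibition vs vehicle controls. Cells: mutant yeast strain deficient in DNA damage repair.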

[4] = NCI Yeast Anticancer Drug Screen. Data for the cln2 rad14 strain (AID 165);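 further: 0% = growth equal to vehicle treated cultures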; details: S. cerevisiae cln2 rad14 strain, hits give high values
Method in brief: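 The screen exposed genetically defined yeast (cln2 rad14) to test compounds and scored growth inhibition relative to vehicle-treated controls.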

[5] = NCI Yeast Anticancer Drug Screen. Data for the bub3 strain (AID 167); details: S. cerevisiae bub3 mutant strain, hits give high values
Method in brief: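 Steps: expose the mutant yeast strain to compound; grow alongside vehicle-treated cultures; measure growth; express inhibition against the vehicle cultures.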

[6] = NCI Yeast Anticancer Drug Screen. Data for the mlh1 rad18 strain (AID 175); details: S. cerevisiae mlh1 rad18 strain growth inhibition, hits give high values
Method in brief: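 Compound-treated yeast growth, normalised to vehicle controls. Strain bears defined DNA repair mutations.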

[7] = at 5.0 µM (retest, dose inferred, filed as 0.5)
[8] = at 50.0 µM (retest, dose inferred, filed as 5.0)

Structure (SMILES) | growth inhibition [1, 7] | growth inhibition [1, 8] | growth inhibition ([1]; at 50.0 µM) | growth inhibition [2, 7] | growth inhibition [2, 8] | growth inhibition ([2]; at 50.0 µM) | growth inhibition [3, 7] | growth inhibition [3, 8] | growth inhibition ([3]; at 50.0 µM) | growth inhibition [4, 7] | growth inhibition [4, 8] | growth inhibition ([4]; at 50.0 µM) | growth inhibition [5, 7] | growth inhibition [5, 8] | growth inhibition ([5]; at 50.0 µM) | growth inhibition [6, 7] | growth inhibition [6, 8] | growth inhibition ([6]; at 50.0 µM)
C[C@]12Cc3cn4ncnc4nc3CC1CC[C@@H]1[C@@H]2CC[C@]2(C)C(O)CC[C@@H]12 (some centres not stated) | 21% | 97% (active) | 97.5% (active) | 24% | 99% (active) | 95% (active) | 60% | 99% (active) | 98% (active) | 25% | 91% (active) | 78.7% (active) | 24% | 97% (active) | 97% (active) | 48% | 98% (active) | 98.6% (active)
N=C(N)c1ccc(NN=Nc2cccc3c2Oc2ccccc2O3)cc1 | 48% | 89% (active) | 80% (active) | 20% | 84% (active) | 78.1% (active) | 32% | 90% (active) | 74.6% (active) | 14% | 69% | 71% (active) | 10% | 80% (active) | 83.5% (active) | 17% | 83% (active) | 70.2% (active)
O=[As](O)(O)c1ccc(Cc2ccc([As](=O)(O)O)cc2)cc1 | 82% (active) | 100% (active) | 99.2% (active) | 62% | 100% (active) | 99.5% (active) | 26% | 99% (active) | 99% (active) | 59% | 99% (active) | 98.5% (active) | 66% | 100% (active) | 99.1% (active) | 78% (active) | 99% (active) | 99.2% (active)
COC(=O)[CH2][Sn]([CH2]C(=O)OC)([CH]1CCCCC1)[CH]1CCCCC1 | 3% | 65% | 98.4% (active) | -3% | 45% | 97.2% (active) | 2% | 69% | 99.2% (active) | 5% | 33% | 98% (active) | 1% | 59% | 97.2% (active) | 2% | 48% | 98.5% (active)
N#C[S-].[Ce+3].c1cnc2c(c1)ccc1cccnc12.c1cnc2c(c1)ccc1cccnc12.c1cnc2c(c1)ccc1cccnc12 | 96% (active) | 99% (active) | 92% (active) | 99% (active) | 100% (active) | 94.8% (active) | 100% (active) | 100% (active) | 91% (active) | 94% (active) | 98% (active) | 93.5% (active) | 99% (active) | 99% (active) | 93% (active) | 97% (active) | 99% (active) | 92.8% (active)
CCC[CH2][Sn]1([CH2]CCC)[O]CC(C)[O]1 (configuration not stated) | 33% | 95% (active) | 86% (active) | 30% | 97% (active) | 90% (active) | 42% | 68% | 88.2% (active) | 34% | 64% | 87.2% (active) | 48% | 97% (active) | 88.3% (active) | 53% | 96% (active) | 86.7% (active)
O=c1ccc(N=Cc2ccc(N(CCCl)CCCl)cc2)ccc1O | 94% (active) | 93% (active) | 96.2% (active) | 92% (active) | 97% (active) | 65.4% | 97% (active) | 98% (active) | 92% (active) | 52% | 89% (active) | 35.4% | 95% (active) | 93% (active) | 93% (active) | 98% (active) | 98% (active) | 93.8% (active)
Cc1ccc2c(c1)N(CCN(CCCl)CCCl)c1c(ccc3ccccc13)S2 | 0% | 83% (active) | 90.2% (active) | -1% | 87% (active) | 67.2% | -9% | 84% (active) | 93.4% (active) | -6% | 79% (active) | 75.4% (active) | -1% | 82% (active) | 34.7% | 11% | 84% (active) | 91.9% (active)
COC1CCCC2OC3(OC)C(OC)CCCC3OC12OC (configuration not stated) | 3% | -4% | 12.2% | -1% | -3% | 14.7% | 2% | -2% | 10.2% | 5% | -39% | 40.9% | 3% | 9% | 27.2% | -1% | -11% | 7.85%
N#CC(Cl)(Cl)CCl | 6% | 41% | -16.8% | -4% | 15% | 13.2% | 4% | 42% | -9% | -5% | 33% | 47% | 6% | 99% (active) | 0.15% | 2% | 38% | 2.5%
CC(=O)C(CN(CC(C)C)CC(C)C)C(c1ccccc1)c1c(O)c2ccccc2oc1=O (configuration not stated) | 0% | 0% | 80.1% (active) | -12% | -12% | 73.7% (active) | -2% | -2% | 85% (active) | -10% | -10% | 83.2% (active) | -1% | -1% | 78.8% (active) | 7% | 7% | 81.9% (active)
Oc1c(Cl)cc(Cl)cc1Cl.[Cu+2] | 6% | 95% (active) | 99.7% (active) | -28% | 98% (active) | 99.5% (active) | -4% | 94% (active) | 99.8% (active) | -9% | 97% (active) | 98.2% (active) | -10% | 97% (active) | 99.5% (active) | 0% | 98% (active) | 99.3% (active)
COc1cc2c(c3c[n+](C)c4c5cc6c(cc5ccc4c13)OCO6)OCO2 | 98% (active) | 98% (active) | 92.2% (active) | 99% (active) | 99% (active) | 94.8% (active) | 99% (active) | 98% (active) | 93.7% (active) | 98% (active) | 98% (active) | 92.2% (active) | 98% (active) | 97% (active) | 93.1% (active) | 99% (active) | 98% (active) | 92.8% (active)
O=[N+]([O-])/C=C\c1ccccc1 | 65% | 99% (active) | 92.8% (active) | 17% | 99% (active) | 95.2% (active) | 20% | 99% (active) | 91.8% (active) | 14% | 99% (active) | 82.7% (active) | 39% | 99% (active) | 97% (active) | 26% | 99% (active) | 79% (active)
CC[n+]1c(/C=C/c2ccc(N(CCCl)CCCl)cc2)ccc2cc(Br)ccc21 | 97% (active) | 97% (active) | 85.5% (active) | 96% (active) | 96% (active) | 84% (active) | 98% (active) | 98% (active) | 82.9% (active) | 90% (active) | 90% (active) | 82% (active) | 96% (active) | 96% (active) | 85.2% (active) | 96% (active) | 96% (active) | 82.2% (active)
COc1cc(/C=C/[N+](=O)[O-])c(OC)cc1Br | 44% | 58% | 59.9% | 27% | 45% | 83.3% (active) | 15% | 87% (active) | 87% (active) | 37% | 25% | 73% (active) | 24% | 75% (active) | 88.2% (active) | 38% | 40% | 89.2% (active)
COc1ccccc1[As]=[As]c1ccccc1OC (configuration not stated) | 30% | 99% (active) | 99.5% (active) | 20% | 99% (active) | 99.5% (active) | 48% | 99% (active) | 99.4% (active) | 34% | 99% (active) | 98.3% (active) | 85% (active) | 99% (active) | 99.3% (active) | 75% (active) | 99% (active) | 99.3% (active)
N#C[S-].[La+3].c1cnc2c(c1)ccc1cccnc12.c1cnc2c(c1)ccc1cccnc12.c1cnc2c(c1)ccc1cccnc12 | 97% (active) | 98% (active) | 91.9% (active) | 99% (active) | 99% (active) | 94.4% (active) | 99% (active) | 99% (active) | 93.5% (active) | 95% (active) | 98% (active) | 92.7% (active) | 99% (active) | 99% (active) | 92.1% (active) | 98% (active) | 98% (active) | 91.3% (active)
CN(C)c1ccc(N=Nc2cccc(C(=O)[O-])c2)cc1.CN(C)c1ccc(N=Nc2cccc(C(=O)[O-])c2)cc1.NC1CCCCC1N.O=[N+]([O-])O.[Pt+4] | 1% | 98% (active) | 91% (active) | 21% | 98% (active) | 91.7% (active) | 23% | 99% (active) | 93.2% (active) | 28% | 97% (active) | 44.1% | 45% | 98% (active) | 81.5% (active) | 41% | 97% (active) | 92% (active)
